Records with an inconclusive call do not appear. Activity calls are given as the source filed them. Calls follow the shape of the dose curve; as a rule, active = well fitted inhibition curve with a large enough effect; inconclusive = small, poorly fitted or top-dose-only effect; inactive = flat fitted curve, though single readings scatter.
% is scaled to controls: 0 for no effect and ±100 for the full control effect.

Sequence of Calcium and integrin-binding protein 1 (Homo sapiens) (Q99828 whole entry, looked up): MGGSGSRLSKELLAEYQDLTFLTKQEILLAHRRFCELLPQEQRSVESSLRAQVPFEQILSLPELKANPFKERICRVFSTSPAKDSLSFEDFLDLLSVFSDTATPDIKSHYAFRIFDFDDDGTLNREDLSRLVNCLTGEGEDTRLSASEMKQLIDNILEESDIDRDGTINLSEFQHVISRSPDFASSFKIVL

This experiment concerns the target Calcium and integrin-binding protein 1 (Homo sapiens) (UniProt Q99828). Briefly: Primary qHTS for Identification of Calcium Integrin Binding Protein 1 (CIB1) Competitor (AID 1508620).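 Also: GST tagged CIB1 binding a fluorescein labelled alphaIIb integrin peptide tracer; top concentration of the series differs between compounds.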 The note with it: CIB1-GST / FITC-alphaIIb peptide fluorescence polarization; series mostly up to 114 µM; activity change, negative = inhibition: at the top concentration. The procedure, abridged:
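CIB1-GST (1 uM final) and compound incubated 15 min at room temperature before adding FITC-alphaIIb peptide tracer (100 nM final). Competition for binding read by fluorescence polarization (ex 480, em 540) after another 15 min at room temperature.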
Turning to `COc1ccc(C2=Nn3c(nnc3-c3ccc(OC)cc3OC)SC2)c(OC)c1`, the “activity change, negative = inhibition” value is -0.296% (inactive).
Next, `Cc1ccc2nc(NC3=NC4(CCCC4)C4=C(CCCC4=O)N3)oc2c1`: -16% (inactive); `O=C(Nc1ccc2c(c1)OCCO2)Nc1nnc(-c2ccncc2)s1`: -1% (inactive).
Under `CC1=C(C(=O)Nc2ccon2)C(c2ccccc2Br)N=C(Nc2nc3ccccc3o2)N1` (stereo not drawn) stands -0.654% (inactive).
In the case of `COc1ccc2ncnc(NCC3CCCO3)c2c1-c1ccc2c(c1)OCO2` (stereo not drawn), the “activity change, negative = inhibition” value is -3.78% (inactive).
Under `Cc1cc2c(s1)c1cnn(Cc3cccc([N+](=O)[O-])c3)c(=O)c1n2C` stands 2.52% (inactive).
Next, `Cc1cc(C)nc(NC(=S)N2CCN(c3cc(C#N)cc(C#N)c3)CC2)c1`: 0.406% (inactive); `CCC(C)N(C)C(=O)Cn1nc(-c2ccc(C)cc2)ccc1=O` (stereo not drawn): -2.83% (inactive); `Cn1cnc(CCNc2ncnc3ccc(-c4ccc5c(c4)OCO5)cc23)c1`: -1.33% (inactive).
Under `COc1cccc(C2c3c(ncn(-c4ccccc4C(C)(C)C)c3=N)Oc3ccc4ccccc4c32)c1` (stereo not drawn) stands 7.01% (inactive); under `CC(=O)Nc1sc2c(c1C(=O)O)CCNC2`, 1.07% (inactive).
As for `CNc1oc(-c2cccc3ncccc23)nc1C#N`, the “activity change, negative = inhibition” value is -2.75% (inactive).
Under `CN(CC(F)(F)F)c1nc(NCc2ccc(-c3cccnc3)cc2)c2ccccc2n1` stands 2.89% (inactive); under `C[C@H]1CN(S(=O)(=O)c2c(F)cccc2F)CCN1S(=O)(=O)c1ccc2c(c1)OCCO2`, -2.01% (inactive).
Under `CC(=O)Nc1cccc(OCc2cccc(C3Nc4ccccc4C(=O)N3Cc3ccco3)c2)c1` (stereo not drawn) stands -2.25% (inactive); under `Cc1ccc(NS(=O)(=O)c2ccc(N3CCCC3=O)cc2)cc1C`, 4.41% (inactive).
Consider `Cc1ccc(CNc2nc(-c3ccccc3C(F)(F)F)nc3ccccc23)cc1`, for which the “activity change, negative = inhibition” value is 2.08% (inactive).
Consider `CN(C)[S+](=O)([O-])c1ccc(-c2ccc(=O)n(CC(=O)NCCc3ccccc3)n2)cc1`, for which the “activity change, negative = inhibition” value was 3.22% (inactive).
Under `O=C1c2ccccc2C(=O)N1c1cncc2ccccc12` stands 5.67% (inactive).
Take `COc1cc(OC)c2c(c1)OC(=O)CC2c1ccc2c(c1)OCO2` (stereo not drawn): the “activity change, negative = inhibition” value was -0.25% [at 228 µM] (inactive).
Next, `COc1cccc(NS(=O)(=O)c2ccc(NCc3cccc(OC)c3O)cc2)c1`: -1.84% (inactive).
Under `Cc1cc(N[S+](=O)([O-])c2ccc(NC(=O)Cn3c(=O)oc4ccc(Cl)cc43)cc2)no1` stands 1.67% (inactive); under `Cn1c2ccsc2c2cnn(Cc3ccc(F)cc3)c(=O)c21`, 0.241% (inactive).
